For assay [1], the target named is Catechol O-methyltransferase (Homo sapiens) (UniProt P21964). Briefly: Confirmatory Screen for Target Class Profiling of Small Molecule Inhibitors of Methyltransferases (AID 1745852; calls by dose curve; note: potency is the fitted concentration of half-maximal effect; for activity change, negative = inhibition: % is set by controls: 0 for no effect and ±100 for the full control effect). The conditions noted are these: MTase-Glo luminescence, SAH detection, recombinant enzyme; measured here: COMT max response; stronger effect = lower value.
Chain of Catechol O-methyltransferase (Homo sapiens) (P21964 whole entry, looked up): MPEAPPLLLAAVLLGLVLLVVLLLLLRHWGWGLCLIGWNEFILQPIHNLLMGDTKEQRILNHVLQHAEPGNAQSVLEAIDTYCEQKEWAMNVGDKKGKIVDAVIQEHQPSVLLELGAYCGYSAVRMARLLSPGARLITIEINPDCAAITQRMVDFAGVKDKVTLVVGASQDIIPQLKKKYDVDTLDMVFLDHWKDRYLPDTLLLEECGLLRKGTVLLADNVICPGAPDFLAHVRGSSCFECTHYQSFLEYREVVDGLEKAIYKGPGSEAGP
The target in assay [2] is Guanidinoacetate N-methyltransferase (Homo sapiens) (UniProt Q14353). The description is as above. The conditions noted are these: MTase-Glo luminescence, SAH detection, recombinant enzyme; activity change, negative = inhibition: at 57.3 µM (top of the series).
The nature of assay [3]: Primary qHTS for inhibitors of nuclear receptor binding SET domain protein 2 (NSD2) in an RCH-ACV wild type WT cells (2C) (AID 1645877). Note: % is set by controls: 0 for no effect and ±100 for the full control effect; nearly all actives have a fitted effect of over 70% in size. The conditions noted are these: RCH-ACV (leukaemia line) NSD2 WT (2C) viability, CellTiter-Glo, 72 h; series mostly up to 44.9 µM.
For assay [4], the target named is Rap guanine nucleotide exchange factor 3 (Homo sapiens) (UniProt O95398). As to the kind of experiment: Confirmatory qHTS for antagonist of cAMP-regulated guanine nucleotide exchange factor 3 (EPAC1) (AID 1645880).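 Note: plate controls were DMSO only for no effect and full effect of the ATA control for full effect; nearly all actives have a fitted effect of over 55% in size.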 Particulars: EPAC1 Rap1B-BODIPY-GDP exchange, fluorescence; series mostly up to 115 µM. In a few lines:
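Nucleotide exchange uses 100 nM EPAC1, 250 nM RAP1B-BODIPY-GDP and 50 uM GDP, with compounds in a concentration-titration series. After 5 min at room temperature, fluorescence (480 nm ex/540 nm em) is read every 5 min for 30 min. Data are normalized to control ATA and DMSO.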
(qHTS replaces the single test concentration by a dilution series.)

Assay [5] shares this target. As to the kind of experiment: Confirmatory qHTS for agonist of cAMP-regulated guanine nucleotide exchange factor 3 (EPAC1) (AID 1645881).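 Note: EPAC1 catalysed release of BODIPY-GDP from Rap1B seen as fluorescence loss; 100% = effect of cAMP agonist control; nearly all actives have a fitted effect of over 75% in size.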 The conditions noted are these: EPAC1 Rap1B BODIPY-GDP exchange fluorescence; series mostly up to 154 µM.
In assay [6] the target is Rap guanine nucleotide exchange factor 4 (Homo sapiens) (UniProt Q8WZA2). Briefly: Confirmatory qHTS for antagonist of cAMP-regulated guanine nucleotide exchange factor 4 (EPAC2) (AID 1645885). Note: % is set by controls: 0 for no effect and ±100 for the full control effect; nearly all actives have a fitted effect of over 25% in size. Particulars: EPAC2 Rap1B-BODIPY-GDP exchange fluorescence, biochemical; series mostly up to 114 µM.
Chain of Rap guanine nucleotide exchange factor 4 (Homo sapiens) (Q8WZA2 whole entry, looked up): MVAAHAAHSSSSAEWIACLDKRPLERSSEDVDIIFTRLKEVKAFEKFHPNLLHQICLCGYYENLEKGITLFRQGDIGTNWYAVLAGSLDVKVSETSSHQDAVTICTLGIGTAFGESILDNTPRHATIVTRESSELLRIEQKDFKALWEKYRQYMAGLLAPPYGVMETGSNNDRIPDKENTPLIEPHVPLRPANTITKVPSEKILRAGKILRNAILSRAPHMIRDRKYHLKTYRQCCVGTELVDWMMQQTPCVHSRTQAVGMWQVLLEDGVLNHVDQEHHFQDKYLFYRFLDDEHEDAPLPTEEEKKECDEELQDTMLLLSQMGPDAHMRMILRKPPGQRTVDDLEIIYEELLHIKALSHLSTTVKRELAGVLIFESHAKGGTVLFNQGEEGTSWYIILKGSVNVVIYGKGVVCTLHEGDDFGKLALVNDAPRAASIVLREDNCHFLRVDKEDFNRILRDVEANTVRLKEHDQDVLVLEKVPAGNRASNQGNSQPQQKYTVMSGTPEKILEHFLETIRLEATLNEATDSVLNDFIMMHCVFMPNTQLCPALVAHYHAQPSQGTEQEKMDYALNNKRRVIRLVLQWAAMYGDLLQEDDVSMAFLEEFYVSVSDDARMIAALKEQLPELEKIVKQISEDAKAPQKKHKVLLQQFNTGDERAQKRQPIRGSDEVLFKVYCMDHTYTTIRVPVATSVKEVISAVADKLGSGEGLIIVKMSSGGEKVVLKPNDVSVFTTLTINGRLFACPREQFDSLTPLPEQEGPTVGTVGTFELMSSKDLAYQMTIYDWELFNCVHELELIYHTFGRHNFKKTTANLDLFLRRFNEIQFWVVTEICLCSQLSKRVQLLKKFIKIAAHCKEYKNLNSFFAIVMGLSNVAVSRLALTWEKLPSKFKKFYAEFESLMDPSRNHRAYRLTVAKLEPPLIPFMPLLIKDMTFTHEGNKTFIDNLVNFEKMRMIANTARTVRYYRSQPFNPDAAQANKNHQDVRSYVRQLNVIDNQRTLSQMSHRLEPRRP
For assay [7] the target is unchanged. As to the kind of experiment: Confirmatory qHTS for agonist of cAMP-regulated guanine nucleotide exchange factor 4 (EPAC2) (AID 1645884).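 Note: nucleotide exchange releases bodipy-GDP from Rap1 and this lowers its fluorescence; % is set by controls: 0 for no effect and ±100 for the full control effect; nearly all actives have a fitted effect of over 65% in size.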 The conditions noted are these: EPAC2 GEF activity, Rap1B-BODIPY-GDP fluorescence; series mostly up to 154 µM.

Where “and” joins values, the source holds several entries; their conditions need not be identical. Equal values may be shown once. Records with an inconclusive call do not appear. Calls of active or inactive are those of the source. Unless noted, calls come from the whole dose curve; as a rule, active = well fitted curve in the direction sought with a large enough effect; inconclusive = small, poorly fitted or top-dose-only effect, or another doubt; inactive = no such curve, though single readings can be large; an effect the other way counts as inactive or inconclusive.

Chain of Rap guanine nucleotide exchange factor 3 (Homo sapiens) (O95398 whole entry, looked up): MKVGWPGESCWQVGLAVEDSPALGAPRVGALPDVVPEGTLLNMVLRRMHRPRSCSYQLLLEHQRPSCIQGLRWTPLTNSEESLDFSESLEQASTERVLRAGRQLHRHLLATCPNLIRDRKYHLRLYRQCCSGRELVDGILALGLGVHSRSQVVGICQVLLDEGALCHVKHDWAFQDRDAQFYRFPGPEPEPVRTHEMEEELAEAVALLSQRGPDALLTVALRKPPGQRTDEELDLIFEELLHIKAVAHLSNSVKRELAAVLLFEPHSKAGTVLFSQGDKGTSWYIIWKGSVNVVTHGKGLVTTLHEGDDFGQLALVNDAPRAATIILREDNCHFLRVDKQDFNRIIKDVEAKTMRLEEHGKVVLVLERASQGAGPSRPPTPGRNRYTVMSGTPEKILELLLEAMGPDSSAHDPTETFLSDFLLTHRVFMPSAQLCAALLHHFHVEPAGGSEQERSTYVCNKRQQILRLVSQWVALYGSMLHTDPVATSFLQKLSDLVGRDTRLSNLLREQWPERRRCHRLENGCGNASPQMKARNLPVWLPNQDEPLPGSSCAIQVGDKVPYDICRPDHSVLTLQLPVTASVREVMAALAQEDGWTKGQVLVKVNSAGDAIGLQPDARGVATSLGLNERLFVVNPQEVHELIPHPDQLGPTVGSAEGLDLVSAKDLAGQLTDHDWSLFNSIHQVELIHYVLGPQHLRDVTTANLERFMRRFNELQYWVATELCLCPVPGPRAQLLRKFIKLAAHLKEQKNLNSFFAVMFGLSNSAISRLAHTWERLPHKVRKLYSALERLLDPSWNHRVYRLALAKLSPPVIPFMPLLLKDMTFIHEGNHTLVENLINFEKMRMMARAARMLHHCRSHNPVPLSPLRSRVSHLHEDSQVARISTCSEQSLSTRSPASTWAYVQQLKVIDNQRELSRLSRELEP

Regarding `O=[N+]([O-])c1ccc(CNc2nc(NCc3cccc(C(F)(F)F)c3)nc3nc[nH]c23)cc1`, the activity in assay [1] was -6.92% and 9.66%. Further, the activity change, negative = inhibition in assay [2] is -3.71% and 5.72%.
On to `CN1CCc2cccc3c2C1Cc1ccc(O)c(O)c1-3` (stereo not drawn), for which the activity in assay [1] worked out at 5.12%. In addition, the activity change, negative = inhibition in assay [2] turned out to be 3.98%.
In the case of `O=C(O)CNC(=O)C(CS)Cc1ccccc1` (stereo not drawn), the activity in assay [1] is 9.44%. In assay [2], the activity change, negative = inhibition was 4.59%.
In the same order, the values of `O=C(O)CC[C@@H](C(=O)O)N1C(=O)c2ccccc2C1=O` are -23.9% and -2.85%.
On to `Oc1ccccc1O`, for which the activity in assay [1] came to 160%. Further, the activity change, negative = inhibition in assay [2] was -2.32%.
With `COc1ccc(NC(=O)/C=C/c2ccc(Cl)cc2)cc1`, the activity in assay [1] is -21.5%. In addition, in assay [2], the Potency was 24.3 µM (active).
In the case of `COC(=O)[C@H]1[C@H]2C[C@@H]3c4[nH]c5cc(OC)ccc5c4CCN3C[C@H]2C[C@@H](OC(=O)/C=C/c2cc(OC)c(OC)c(OC)c2)[C@@H]1OC`, the Potency entry in assay [3], in assay [4], in assay [5] and in assay [6] was “inactive” in each case.
As for `Cc1ccc(O)c(N=Nc2ccccc2)n1`, the Potency result in assay [5] and in assay [7] was “inactive” each time.
As for `O=C(O)c1cc([N+](=O)[O-])ccc1NCCCc1ccccc1`, the Potency result in assay [4], in assay [5] and in assay [7] was “inactive” in each case.
As for `O=Nc1ccc2oc(=O)ccc2c1`, the activity in assay [1] turned out to be 0.573%. Also, in assay [2], the activity change, negative = inhibition is 3.53%.

Values taken from PubChem BioAssay (NCATS).
